In PubChem BioAssay:
Calls of active or inactive are those of the source. No rule for the calls is given here.

The compounds below were run against Protein kinase 7 (PK7), Plasmodium falciparum 3D7 (PF3D7_0213400) (UniProt Q7YTF7) (assay: inhibition of Plasmodium PK7 catalytic activity – biochemical, TCAMS antimalarial set, Kinase-Glo luminescence (AID 1159587)). Settings: recombinant PfPK7, Kinase-Glo ATP depletion luminescence.
Protein kinase 7 (PK7), Plasmodium falciparum 3D7 (PF3D7_0213400), sequence (Q7YTF7 1-343): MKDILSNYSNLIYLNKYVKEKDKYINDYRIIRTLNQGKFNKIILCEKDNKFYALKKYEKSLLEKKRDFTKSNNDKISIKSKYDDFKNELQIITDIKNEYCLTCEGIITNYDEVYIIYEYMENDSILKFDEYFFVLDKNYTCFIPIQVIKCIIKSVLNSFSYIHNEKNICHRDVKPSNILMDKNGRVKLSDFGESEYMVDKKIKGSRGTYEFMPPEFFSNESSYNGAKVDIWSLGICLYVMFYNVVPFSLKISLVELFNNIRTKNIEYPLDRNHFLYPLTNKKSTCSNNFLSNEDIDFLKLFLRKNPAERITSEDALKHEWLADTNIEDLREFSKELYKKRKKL

Which outcome does the source give for `Cc1cccc2[nH]c(-c3cccc(-c4cccc(NC(=O)Cc5ccc[n+]([O-])c5)c4)c3)nc12` here?
The outcome was “inactive”.

Which outcome does the source give for `c1cc2nc(CCCCc3nc4ccc(C5=N[C@@H]6CCCC[C@@H]6N5)cc4[nH]3)[nH]c2cc1C1=N[C@@H]2CCCC[C@@H]2N1` here?
Its outcome is “inactive”.

For `C=CC[C@@H](C[C@H](O)[C@H](Cc1ccccc1)NC(=O)c1ccc(-c2cccnn2)cc1)C(=O)NC1CCCCC1`, which outcome is on record?
Its outcome is “inactive”.

For `COc1ccc(Nc2nc(N/N=C/c3cc(Br)c(O)cc3O)nc(Nc3ccc([N+](=O)[O-])cc3)n2)cc1`, which outcome is on record?
The outcome was “inactive”.

How did the outcome turn out when `COc1cc(/C=N/Nc2ccnc3cc(Cl)ccc23)ccc1O` was run?
The outcome was “inactive”.

For `CCn1c(/C=C/c2cc(Br)ccc2O)nc2ccccc2c1=O`, which outcome is on record?
Its outcome is “inactive”.

Which outcome does the source give for `c1cc2nc(CCCCCc3nc4ccc(C5=N[C@H]6CCCC[C@H]6N5)cc4[nH]3)[nH]c2cc1C1=N[C@H]2CCCC[C@H]2N1` here?
The outcome was “inactive”.

With `C=CC[C@@H](C[C@H](O)[C@H](Cc1ccccc1)NC(=O)c1ccc(-n2cccn2)cc1)C(=O)NC1CCCCC1` as the compound, how does the outcome read?
The outcome was “inactive”.

Which outcome does the source give for `C/C(=N\NC(N)=O)C1=C(O)C(c2ccccc2)N(C2CCCCC2)C1=O` (configuration not stated) here?
The outcome was “inactive”.

For `O/N=C1\CCc2cc(-c3nc(-c4ccc(OCCN5CCCCC5)cc4)[nH]c3-c3ccncc3)ccc21`, which outcome is on record?
Its outcome is “inactive”.

With `O/N=C1\CCc2cc(-c3cc(-c4ccc(OC5CCNCC5)cc4)oc3-c3ccncc3)ccc21` as the compound, how does the outcome read?
Its outcome is “inactive”.

For `Nc1ccc(-c2nc3cc(C4=N[C@@H]5CCCC[C@@H]5N4)ccc3o2)cc1[N+](=O)[O-]`, which outcome is on record?
Its outcome is “inactive”.

With `Nc1cc(/C=C/c2ccc(O)cc2)nc2ccccc12` as the compound, how does the outcome read?
The outcome was “inactive”.

For `O=[N+]([O-])c1ccc(-c2nc3ccc(C4=N[C@@H]5CCCC[C@@H]5N4)cc3[nH]2)cc1`, which outcome is on record?
Its outcome is “inactive”.

Which outcome does the source give for `CC(C)C[C@H](C(=O)N[C@H](C(=O)Nc1nccs1)C(C)(C)C)[C@H](CCC(F)(F)F)N(O)C=O` here?
The outcome was “inactive”.

How did the outcome turn out when `Cc1cc(C)c2c(c1)/C(=N/O)CCN2` was run?
Its outcome is “inactive”.

With `CN(C)C[C@H](O)[C@H](c1ccccc1)c1ccc(Cl)cc1` as the compound, how does the outcome read?
Its outcome is “inactive”.

Which outcome does the source give for `CC1CCC(C[C@H](C(=O)N[C@@H](CCC(=O)N2CCCCC2)C(=O)Nc2nccs2)[C@H](C(C)C)N(O)C=O)CC1` (some centres not stated) here?
The outcome was “inactive”.

For `CCC[C@@H]([C@H](CC(C)C)C(=O)N[C@@H](CCCN=C(N)NS(C)(=O)=O)C(=O)Nc1nccs1)N(O)C=O`, which outcome is on record?
The outcome was “inactive”.

Which outcome does the source give for `C[C@@H]([C@H](CCCc1ccc(Cl)cc1)C(=O)N[C@H](C(=O)Nc1cccnc1)C(C)(C)C)N(O)C=O` here?
Its outcome is “inactive”.

How did the outcome turn out when `COc1cc(/C=C(\C2=NC(=O)CS2)c2nc3cccnc3n2C)ccc1O` was run?
The outcome was “inactive”.

With `O=C(Cc1ccc[n+]([O-])c1)Nc1cccc(-c2cccc(-c3nc4ccc(F)cc4[nH]3)c2)c1` as the compound, how does the outcome read?
The outcome was “inactive”.

For `CC[C@H](C)[C@H](NC(=O)[C@@H](CC1CCCCC1)[C@H](CC)N(O)C=O)C(=O)Nc1ccccn1`, which outcome is on record?
Its outcome is “inactive”.

Which outcome does the source give for `Cc1cc(-c2cc(-c3ccc(OCCN(C)C)cc3)[nH]c2-c2ccc3c(c2)CC/C3=N\O)ccn1` here?
Its outcome is “inactive”.

How did the outcome turn out when `O=C(N/C=N/c1cc([N+](=O)[O-])c(-c2cccnc2)n1-c1ccc(O)cc1)c1ccccc1` was run?
The outcome was “inactive”.

Which outcome does the source give for `Oc1ccc2ccccc2c1/C=N/Nc1nc(Nc2ccccc2)nc(Nc2ccccc2)n1` here?
The outcome was “inactive”.

`Oc1ccc2ccccc2c1/C=N/Nc1nc(Nc2ccccc2)nc(N2CCOCC2)n1` was tested. Which outcome did it give?
The outcome was “inactive”.

For `O/N=C1\CCc2cc(-c3nc(-c4cccc(OCCNCc5ccc(F)cc5)c4)[nH]c3-c3ccncc3)ccc21`, which outcome is on record?
The outcome was “inactive”.

Which outcome does the source give for `COc1ccc(C2=[N+]([O-])c3ccccc3C2=O)cc1` here?
The outcome was “inactive”.

For `CCC[C@@H]([C@H](CC(C)C)C(=O)N[C@@H](CCCCNC(=O)OCc1ccccc1)C(=O)Nc1ncccn1)N(O)C=O`, which outcome is on record?
The outcome was “inactive”.

With `CCC[C@@H]([C@H](CC1CCCCC1)C(=O)N[C@H](C(=O)Nc1ccccn1)[C@H](C)CC)N(O)C=O` as the compound, how does the outcome read?
The outcome was “inactive”.

With `CO[C@H](C)[C@H](NC(=O)[C@@H](CC(C)C)[C@H](CCC(F)(F)F)N(O)C=O)C(=O)Nc1nccs1` as the compound, how does the outcome read?
Its outcome is “inactive”.

For `CCCO[C@H](C(=O)OC)[C@H](CC1Cc2ccccc2C1)C(=O)NCCC1=CCCCC1`, which outcome is on record?
Its outcome is “inactive”.

`CC[C@@H]([C@H](CC(C)C)C(=O)N[C@@H](CCCCNC(=O)OCc1ccccc1)C(=O)Nc1ccccn1)N(O)C=O` was tested. Which outcome did it give?
The outcome was “inactive”.

For `Cc1cccc2[nH]c(-c3cccc(-c4ccc(NC(=O)Cc5ccc[n+]([O-])c5)cc4)c3)nc12`, which outcome is on record?
Its outcome is “inactive”.

How did the outcome turn out when `O=C(N/N=C/c1nc2ccccc2[nH]1)c1cccc([N+](=O)[O-])c1` was run?
The outcome was “inactive”.

Which outcome does the source give for `COc1cc(-c2nc(-c3ccc4c(c3)CC/C4=N\O)c(-c3ccncc3)[nH]2)ccc1OCCN1CCCCC1` here?
Its outcome is “inactive”.
